# Data reported in article PMC11006913.
# Substitutions are numbered along the chain they refer to.
# What was measured:
# Assay in all cases: PBM; 200 nM protein, PBS
# Settings in all cases: dsDNA, one strand shown
# SIX6 [1] = molecular target: T1, SIX6 (Homo sapiens, UniProt O95475 114-200, L167I)
# T1 sequence: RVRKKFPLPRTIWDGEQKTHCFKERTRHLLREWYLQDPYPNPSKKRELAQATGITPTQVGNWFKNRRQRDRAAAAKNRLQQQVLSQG
# SIX6 [2] = molecular target: T2, SIX6 (Homo sapiens, UniProt O95475 114-200, L143V)
# T2 sequence: T1 sequence with L30V, I54L
# SIX6 [3] = molecular target: T3, SIX6 (Homo sapiens, UniProt O95475 114-200, H141N)
# T3 sequence: T1 sequence with H28N, I54L
# SIX6 [4] = molecular target: T4, SIX6 (Homo sapiens, UniProt O95475 114-200, T165P)
# T4 sequence: T1 sequence with T52P, I54L
# SIX6 [5] = molecular target: T5, SIX6 (Homo sapiens, UniProt O95475 114-200, L167M)
# T5 sequence: T1 sequence with I54M
# SIX6 [6] = molecular target: T6, SIX6 (Homo sapiens, UniProt O95475 114-200, L143M)
# T6 sequence: T1 sequence with L30M, I54L
# SIX6 [7] = molecular target: T7, SIX6 (Homo sapiens, UniProt O95475 114-200, L143I)
# T7 sequence: T1 sequence with L30I, I54L
# SIX6 [8] = molecular target: T8, SIX6 (Homo sapiens, UniProt O95475 114-200, T165G)
# T8 sequence: T1 sequence with T52G, I54L
# SIX6 [9] = molecular target: T9, SIX6 (Homo sapiens, UniProt O95475 114-200, T139Q)
# T9 sequence: T1 sequence with T26Q, I54L
# SIX6 [10] = molecular target: T10, SIX6 (Homo sapiens, UniProt O95475 114-200, T165A)
# T10 sequence: T1 sequence with T52A, I54L
# SIX6 [11] = molecular target: T11, SIX6 (Homo sapiens, UniProt O95475 114-200, L167V)
# T11 sequence: T1 sequence with I54V
# SIX6 [12] = molecular target: T12, SIX6 (Homo sapiens, UniProt O95475 114-200)
# T12 sequence: T1 sequence with I54L
# SIX6 [13] = molecular target: T13, SIX6 (Homo sapiens, UniProt O95475 114-200, T165I)
# T13 sequence: T1 sequence with T52I, I54L
Sequence,binding signal (SIX6 [1]),binding signal (SIX6 [2]),binding signal (SIX6 [3]),binding signal (SIX6 [4]),binding signal (SIX6 [5]),binding signal (SIX6 [6]),binding signal (SIX6 [7]),binding signal (SIX6 [8]),binding signal (SIX6 [9]),binding signal (SIX6 [10]),binding signal (SIX6 [11]),binding signal (SIX6 [12]),binding signal (SIX6 [13])
GATGATAC,"11.4 upbm affinity estimate (log intensity, higher = more binding, comparable within an allelic series)","10.4 upbm affinity estimate (log intensity, higher = more binding, comparable within an allelic series)","11.3 upbm affinity estimate (log intensity, higher = more binding, comparable within an allelic series)","9.55 upbm affinity estimate (log intensity, higher = more binding, comparable within an allelic series)","10.7 upbm affinity estimate (log intensity, higher = more binding, comparable within an allelic series)","11.1 upbm affinity estimate (log intensity, higher = more binding, comparable within an allelic series)","10.5 upbm affinity estimate (log intensity, higher = more binding, comparable within an allelic series)","11.4 upbm affinity estimate (log intensity, higher = more binding, comparable within an allelic series)","11.3 upbm affinity estimate (log intensity, higher = more binding, comparable within an allelic series)","11.2 upbm affinity estimate (log intensity, higher = more binding, comparable within an allelic series)","11.2 upbm affinity estimate (log intensity, higher = more binding, comparable within an allelic series)","11.1 upbm affinity estimate (log intensity, higher = more binding, comparable within an allelic series)","11.1 upbm affinity estimate (log intensity, higher = more binding, comparable within an allelic series)"
GGCCCCAA,"8.91 upbm affinity estimate (log intensity, higher = more binding, comparable within an allelic series)","8.77 upbm affinity estimate (log intensity, higher = more binding, comparable within an allelic series)","8.92 upbm affinity estimate (log intensity, higher = more binding, comparable within an allelic series)","9.01 upbm affinity estimate (log intensity, higher = more binding, comparable within an allelic series)","8.96 upbm affinity estimate (log intensity, higher = more binding, comparable within an allelic series)","8.92 upbm affinity estimate (log intensity, higher = more binding, comparable within an allelic series)","8.81 upbm affinity estimate (log intensity, higher = more binding, comparable within an allelic series)","8.9 upbm affinity estimate (log intensity, higher = more binding, comparable within an allelic series)","9.04 upbm affinity estimate (log intensity, higher = more binding, comparable within an allelic series)","8.9 upbm affinity estimate (log intensity, higher = more binding, comparable within an allelic series)","8.9 upbm affinity estimate (log intensity, higher = more binding, comparable within an allelic series)","8.82 upbm affinity estimate (log intensity, higher = more binding, comparable within an allelic series)","8.91 upbm affinity estimate (log intensity, higher = more binding, comparable within an allelic series)"
AGGTGGGC,"8.98 upbm affinity estimate (log intensity, higher = more binding, comparable within an allelic series)","8.85 upbm affinity estimate (log intensity, higher = more binding, comparable within an allelic series)","8.88 upbm affinity estimate (log intensity, higher = more binding, comparable within an allelic series)","8.89 upbm affinity estimate (log intensity, higher = more binding, comparable within an allelic series)","8.86 upbm affinity estimate (log intensity, higher = more binding, comparable within an allelic series)","8.93 upbm affinity estimate (log intensity, higher = more binding, comparable within an allelic series)","8.92 upbm affinity estimate (log intensity, higher = more binding, comparable within an allelic series)","8.98 upbm affinity estimate (log intensity, higher = more binding, comparable within an allelic series)","9.06 upbm affinity estimate (log intensity, higher = more binding, comparable within an allelic series)","8.91 upbm affinity estimate (log intensity, higher = more binding, comparable within an allelic series)","8.91 upbm affinity estimate (log intensity, higher = more binding, comparable within an allelic series)","8.91 upbm affinity estimate (log intensity, higher = more binding, comparable within an allelic series)","8.94 upbm affinity estimate (log intensity, higher = more binding, comparable within an allelic series)"
